ChEMBL document CHEMBL1961873, “Compounds: GSK PKIS; Assays: Nanosyn kinase panel” (2012)

Biological target: Ribosomal protein S6 kinase alpha-1 (Homo sapiens) (UniProt Q15418)
Settings: at 0.1 µM

Chain of Ribosomal protein S6 kinase alpha-1 (Homo sapiens) (Q15418 whole entry): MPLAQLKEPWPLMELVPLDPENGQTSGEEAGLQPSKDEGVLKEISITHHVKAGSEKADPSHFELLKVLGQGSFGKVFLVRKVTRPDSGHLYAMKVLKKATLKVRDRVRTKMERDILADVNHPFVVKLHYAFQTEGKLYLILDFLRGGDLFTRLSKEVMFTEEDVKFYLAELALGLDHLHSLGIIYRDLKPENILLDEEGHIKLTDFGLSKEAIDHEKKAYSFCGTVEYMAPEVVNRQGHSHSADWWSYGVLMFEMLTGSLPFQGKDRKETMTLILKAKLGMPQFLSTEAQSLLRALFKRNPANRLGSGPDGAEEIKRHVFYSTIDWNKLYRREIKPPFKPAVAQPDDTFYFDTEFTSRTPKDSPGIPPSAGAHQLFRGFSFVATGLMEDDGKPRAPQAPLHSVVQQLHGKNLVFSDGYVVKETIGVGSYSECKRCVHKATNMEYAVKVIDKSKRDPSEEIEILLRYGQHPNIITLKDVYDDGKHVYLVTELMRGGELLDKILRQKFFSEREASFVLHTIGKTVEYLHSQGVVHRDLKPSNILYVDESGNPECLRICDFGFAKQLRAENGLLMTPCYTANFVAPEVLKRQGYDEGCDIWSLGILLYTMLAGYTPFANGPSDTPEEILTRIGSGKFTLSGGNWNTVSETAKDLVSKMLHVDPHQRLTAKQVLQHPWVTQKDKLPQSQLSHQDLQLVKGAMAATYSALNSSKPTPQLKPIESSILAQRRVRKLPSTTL

Row | Compound | inhibition [%]
1 | COc1ccc(-c2nn3ncccc3c2-c2ccnc(Nc3ccc4c(c3)OCCO4)n2)cc1 | -0.25
2 | COc1cccc(-n2ncc3c(N/N=C/c4ccc(F)cc4)ncnc32)c1 | 2.21
3 | CC1=C(C(=O)Nc2cc(Cl)c3[nH]ncc3c2)C(c2ccc(C(F)(F)F)cc2)CC(=O)N1 (centres undefined) | 27.8
4 | COc1cccc(-c2c[nH]c3c(N/N=C/c4ccncc4)ncnc23)c1 | 2.76
5 | CC(C)(CO)CNC(=O)c1ccc2c(c1)/C(=N/Nc1ccc(S(N)(=O)=O)cc1)C(=O)N2 | 0.63
6 | NS(=O)(=O)c1ccc(N/N=C2\C(=O)Nc3ccc4ncccc4c32)cc1 | 6.2
7 | CCn1c(-c2nonc2N)nc2cnc(Oc3cccc(NC(=O)c4ccc(N(C)C)cc4)c3)cc21 | 26.1
8 | c1ccc(-c2nc3n(c2-c2ccc4c(c2)OCO4)CCC3)nc1 | 4.98
9 | NC(=O)c1sc(-n2cnc3ccc(C(F)(F)F)cc32)cc1OCc1ccccc1Br | 2.63
10 | COc1ccc(-c2cc3c(N)ncnc3o2)cc1 | 1.04
11 | N#Cc1c(NC(=O)c2ccc(F)cc2)sc2c1CCCC2 | 1.41

Biological target: Ribosomal protein S6 kinase alpha-1 (Homo sapiens) (UniProt Q15418)
Settings: at 1 µM

Row | Compound | inhibition [%]
12 | c1ccc(COc2ccc(Nc3ncnc4ccc(-c5ccco5)cc34)cc2)cc1 | 1.39
13 | COC(=O)Nc1nc2ccc(S(=O)(=O)c3ccc(NC(=O)Nc4cc(C(F)(F)F)ccc4F)cc3)cc2[nH]1 | 0.31
14 | CN(C)CCOc1ccc(-c2nc(-c3ccncc3)c(-c3ccc4c(c3)CC/C4=N\O)[nH]2)cc1 | 5.08
15 | CS(=O)(=O)CCNCc1ccc(-c2ccc3ncnc(Nc4ccc(OCc5ccccc5)c(C(F)(F)F)c4)c3c2)o1 | 1.86
16 | COc1cc2ncn(-c3cc(OCc4ccccc4C(F)(F)F)c(C(=O)N(C)C)s3)c2cc1OC | 0.84
17 | CC(C)COC(=O)c1ccc2c(c1)/C(=C/Nc1ccc(S(N)(=O)=O)cc1)C(=O)N2 | 32.4
18 | CCc1nn2ncccc2c1-c1ccnc(NC2CC2)n1 | 2.08
19 | CN1CCC(n2cnc(-c3ccc(F)cc3)c2-c2ccnc(Nc3ccccc3)n2)CC1 | 4.83
20 | FC(F)(F)c1cccc(-c2nn3ncccc3c2-c2ccnc(Nc3ccc4c(c3)OCCO4)n2)c1 | 5.1
21 | COc1ccc2[nH]c3c4[nH]c5ccc(OC)cc5c4c4c(c3c2c1)C(=O)NC4=O | 82
22 | CNC(=O)c1cccc(C#Cc2cncnc2Nc2ccc(OCc3cccc(F)c3)c(Cl)c2)c1 | 1.83
23 | COc1cc(N2CCN(C(C)C)CC2)ccc1Nc1nc(Nc2ccc(F)cc2C(N)=O)c2cc[nH]c2n1 | 65.3
24 | Fc1ccc(-c2cc(-c3c[nH]nc3-c3ccccn3)ccn2)cc1 | 5.2
25 | COc1cc2c(cc1Nc1nc(Nc3ccsc3C(N)=O)c3cc[nH]c3n1)N(C(=O)CN(C)C)CCC2(C)C | 66
26 | Fc1ccc(-c2nn3ccccc3c2-c2ccncc2)cc1 | 4.42
27 | CCCN(CCS(C)(=O)=O)Cc1ccc(-c2ccc3ncnc(Nc4ccc(OCc5cccc(F)c5)c(Cl)c4)c3c2)o1 | 0.68
28 | COc1cc(/C=N/Nc2ncnc3[nH]ncc23)ccc1O | 11.3

Row | Compound | inhibition [%]
29 | c1cc(-c2cnn3nc(N4CCOCC4)ccc23)nc(NC2CC2)n1 | 8.38
30 | CN1CCC(n2cnc(-c3ccc(F)cc3)c2-c2ccnc(N)n2)CC1 | 4.9
31 | Fc1ccc(-c2nn3ncccc3c2-c2ccnc(Nc3ccc4c(c3)OCCO4)n2)cc1 | 4.94
32 | COc1ccc(-c2oc3ncnc(N)c3c2-c2ccc(NC(=O)Nc3cc(C(F)(F)F)ccc3F)cc2)cc1 | 61.3
33 | CCN(CC)S(=O)(=O)c1ccc(OC)c(Nc2ncc(-c3ccccc3)o2)c1 | 5.22
34 | Cc1ccc(O)cc1Nc1ccnc2cc(-c3ccccn3)ccc12 | 0.51
35 | COc1ccc(-c2nn3ncccc3c2-c2ccnc(Nc3ccc4c(c3)OCCO4)n2)cc1 | -1.03
36 | COc1cccc(-n2ncc3c(N/N=C/c4ccc(F)cc4)ncnc32)c1 | 4.62
37 | CC1=C(C(=O)Nc2cc(Cl)c3[nH]ncc3c2)C(c2ccc(C(F)(F)F)cc2)CC(=O)N1 (centres undefined) | 68.7
38 | COc1cccc(-c2c[nH]c3c(N/N=C/c4ccncc4)ncnc23)c1 | 7.19
39 | CC(C)(CO)CNC(=O)c1ccc2c(c1)/C(=N/Nc1ccc(S(N)(=O)=O)cc1)C(=O)N2 | 3.49
40 | NS(=O)(=O)c1ccc(N/N=C2\C(=O)Nc3ccc4ncccc4c32)cc1 | 30.6
41 | CCn1c(-c2nonc2N)nc2cnc(Oc3cccc(NC(=O)c4ccc(N(C)C)cc4)c3)cc21 | 68.3
42 | c1ccc(-c2nc3n(c2-c2ccc4c(c2)OCO4)CCC3)nc1 | 5.39
43 | NC(=O)c1sc(-n2cnc3ccc(C(F)(F)F)cc32)cc1OCc1ccccc1Br | 4.25
44 | COc1ccc(-c2cc3c(N)ncnc3o2)cc1 | 0.11
45 | N#Cc1c(NC(=O)c2ccc(F)cc2)sc2c1CCCC2 | 2.35

Biological target: Ribosomal protein S6 kinase alpha-3 (Homo sapiens) (UniProt P51812);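 further: reported value is a mean inhibition figure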
Settings: at 0.1 µM

Chain of Ribosomal protein S6 kinase alpha-3 (Homo sapiens) (P51812 whole entry): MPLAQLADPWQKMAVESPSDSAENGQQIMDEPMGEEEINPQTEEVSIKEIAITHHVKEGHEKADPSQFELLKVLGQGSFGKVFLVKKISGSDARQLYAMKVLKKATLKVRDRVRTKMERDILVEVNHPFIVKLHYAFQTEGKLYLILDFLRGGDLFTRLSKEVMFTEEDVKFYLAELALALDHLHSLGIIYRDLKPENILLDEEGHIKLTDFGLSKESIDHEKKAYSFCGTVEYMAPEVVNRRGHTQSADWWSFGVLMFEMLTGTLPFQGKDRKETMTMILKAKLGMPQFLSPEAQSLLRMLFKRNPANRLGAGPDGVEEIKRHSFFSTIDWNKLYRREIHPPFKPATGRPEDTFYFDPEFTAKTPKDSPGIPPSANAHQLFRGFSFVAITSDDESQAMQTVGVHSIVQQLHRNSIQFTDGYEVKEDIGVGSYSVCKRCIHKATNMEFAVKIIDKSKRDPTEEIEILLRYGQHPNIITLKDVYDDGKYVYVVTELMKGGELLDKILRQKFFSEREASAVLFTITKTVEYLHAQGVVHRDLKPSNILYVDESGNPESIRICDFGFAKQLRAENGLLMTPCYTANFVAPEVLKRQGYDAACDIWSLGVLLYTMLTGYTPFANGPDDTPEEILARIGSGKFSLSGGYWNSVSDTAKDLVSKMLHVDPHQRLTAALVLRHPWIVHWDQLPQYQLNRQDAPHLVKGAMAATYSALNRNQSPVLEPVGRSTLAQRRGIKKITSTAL

Row | Compound | inhibition [%]
46 | c1ccc(COc2ccc(Nc3ncnc4ccc(-c5ccco5)cc34)cc2)cc1 | 2.07
47 | COC(=O)Nc1nc2ccc(S(=O)(=O)c3ccc(NC(=O)Nc4cc(C(F)(F)F)ccc4F)cc3)cc2[nH]1 | 0.77
48 | CN(C)CCOc1ccc(-c2nc(-c3ccncc3)c(-c3ccc4c(c3)CC/C4=N\O)[nH]2)cc1 | 1.07
49 | CS(=O)(=O)CCNCc1ccc(-c2ccc3ncnc(Nc4ccc(OCc5ccccc5)c(C(F)(F)F)c4)c3c2)o1 | 1.54
50 | COc1cc2ncn(-c3cc(OCc4ccccc4C(F)(F)F)c(C(=O)N(C)C)s3)c2cc1OC | -0.53
51 | CC(C)COC(=O)c1ccc2c(c1)/C(=C/Nc1ccc(S(N)(=O)=O)cc1)C(=O)N2 | 7.27
52 | CCc1nn2ncccc2c1-c1ccnc(NC2CC2)n1 | 1.54
53 | CN1CCC(n2cnc(-c3ccc(F)cc3)c2-c2ccnc(Nc3ccccc3)n2)CC1 | 1.15
54 | FC(F)(F)c1cccc(-c2nn3ncccc3c2-c2ccnc(Nc3ccc4c(c3)OCCO4)n2)c1 | -0.79
55 | COc1ccc2[nH]c3c4[nH]c5ccc(OC)cc5c4c4c(c3c2c1)C(=O)NC4=O | 44.9
56 | CNC(=O)c1cccc(C#Cc2cncnc2Nc2ccc(OCc3cccc(F)c3)c(Cl)c2)c1 | -0.84
57 | COc1cc(N2CCN(C(C)C)CC2)ccc1Nc1nc(Nc2ccc(F)cc2C(N)=O)c2cc[nH]c2n1 | 15
58 | Fc1ccc(-c2cc(-c3c[nH]nc3-c3ccccn3)ccn2)cc1 | 0.81
59 | COc1cc2c(cc1Nc1nc(Nc3ccsc3C(N)=O)c3cc[nH]c3n1)N(C(=O)CN(C)C)CCC2(C)C | 17.2
60 | Fc1ccc(-c2nn3ccccc3c2-c2ccncc2)cc1 | 1.87
61 | CCCN(CCS(C)(=O)=O)Cc1ccc(-c2ccc3ncnc(Nc4ccc(OCc5cccc(F)c5)c(Cl)c4)c3c2)o1 | 0.4
62 | COc1cc(/C=N/Nc2ncnc3[nH]ncc23)ccc1O | 2.74

Row | Compound | inhibition [%]
63 | c1cc(-c2cnn3nc(N4CCOCC4)ccc23)nc(NC2CC2)n1 | 0.87
64 | CN1CCC(n2cnc(-c3ccc(F)cc3)c2-c2ccnc(N)n2)CC1 | -0.12
65 | Fc1ccc(-c2nn3ncccc3c2-c2ccnc(Nc3ccc4c(c3)OCCO4)n2)cc1 | 0.37
66 | COc1ccc(-c2oc3ncnc(N)c3c2-c2ccc(NC(=O)Nc3cc(C(F)(F)F)ccc3F)cc2)cc1 | 4.28
67 | CCN(CC)S(=O)(=O)c1ccc(OC)c(Nc2ncc(-c3ccccc3)o2)c1 | 0.74
68 | Cc1ccc(O)cc1Nc1ccnc2cc(-c3ccccn3)ccc12 | 0.48
69 | COc1ccc(-c2nn3ncccc3c2-c2ccnc(Nc3ccc4c(c3)OCCO4)n2)cc1 | 0.04
70 | COc1cccc(-n2ncc3c(N/N=C/c4ccc(F)cc4)ncnc32)c1 | 1.27
71 | CC1=C(C(=O)Nc2cc(Cl)c3[nH]ncc3c2)C(c2ccc(C(F)(F)F)cc2)CC(=O)N1 (centres undefined) | 22.3
72 | COc1cccc(-c2c[nH]c3c(N/N=C/c4ccncc4)ncnc23)c1 | 1.21
73 | CC(C)(CO)CNC(=O)c1ccc2c(c1)/C(=N/Nc1ccc(S(N)(=O)=O)cc1)C(=O)N2 | 0.73
74 | NS(=O)(=O)c1ccc(N/N=C2\C(=O)Nc3ccc4ncccc4c32)cc1 | 7.41
75 | CCn1c(-c2nonc2N)nc2cnc(Oc3cccc(NC(=O)c4ccc(N(C)C)cc4)c3)cc21 | 12.7
76 | c1ccc(-c2nc3n(c2-c2ccc4c(c2)OCO4)CCC3)nc1 | 4.41
77 | NC(=O)c1sc(-n2cnc3ccc(C(F)(F)F)cc32)cc1OCc1ccccc1Br | 0.56
78 | COc1ccc(-c2cc3c(N)ncnc3o2)cc1 | 1.43
79 | N#Cc1c(NC(=O)c2ccc(F)cc2)sc2c1CCCC2 | 0.9
